From paper PMC5540273 (PLoS ONE, 2017)
pKd: −log10 of the molar value.

Test system: FLT3
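Further: kd values determined as follow-up on hits from a single-replicate KINOMEscan panel screen.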

Compound	pKd
Cc1ccc(NC(=O)Nc2cc(C(C)(C)C)nn2-c2ccccc2)cc1 [GSK1014915]	7.59
Cn1ccc2ncnc(Oc3ccc(NC(=O)Nc4ccccc4)cc3)c21	7.48
O=C(Nc1n[nH]c2nc(-c3nccs3)c(Br)cc12)C1CC1 [SB-742251]	6.72

Test system: GAK

Compound	pKd
Cc1ccc(-c2cc(-c3c[nH]nc3-c3ccccn3)ccn2)cc1 [GW684088]	6.96
CSc1nn2c(=O)cc(N3CCOCC3)nc2n1Cc1cccc(C(F)(F)F)c1C [GSK2363608]	< 5.00
Fc1cc(Cl)ccc1Nc1ccnc2cc(I)ccc12 [GW551191]	6.47

Test system: GSK3A

Compound	pKd
Cc1nnc(-c2ccc3occ(-c4ccc(S(C)=O)cc4)c3c2)[nH]1 (stereo not drawn)	6.72
O=C(Nc1n[nH]c2nc(-c3nccs3)c(Br)cc12)C1CCCC1 [SB-742609]	7.21
O=C(Nc1n[nH]c2nc(-c3nccs3)c(Br)cc12)C1CC1 [SB-742251]	6.54
